From publication PMC5540273 (PLoS ONE, 2017)

test system: NEK7; conditions: concentration: 1 μM, replicates: in singlicate; n = 1
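Also: KINOMEscan kinase panel screen.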

| SMILES | %Inh |
| --- | --- |
| COc1cc2ncn(-c3cc(OCC4CCCO4)c(C(N)=O)s3)c2cc1OC (stereo not shown) [GSK204607] | 0% |
| COc1ccccc1-c1ccc2c(NC(=O)C3CC3)n[nH]c2n1 [SB-711239] | 6% |
| Cc1cccc(-c2cc(Nc3ccncc3)c3ccccc3n2)n1 [GSK223675] | 0% |
| COc1ccc(Nc2nccc(-c3cccc(NC(=O)c4cc5cc(F)ccc5[nH]4)c3)n2)cc1 [GSK1229782] | 0% |
| COc1ccc(Nc2nccc(NCCNC(=O)Nc3ccccc3F)n2)cc1 [GSK1379901] | 0% |
| NC(=O)c1nnc2ccccc2c1N | 0% |
| CC(C)(C)c1ccc(C(=O)Nc2cn3cc(Cl)ccc3n2)cc1 | 0% |
| COc1cccc(NC(=O)NC2CCN(c3ccnc(Nc4ccc(F)cc4)n3)C2)c1 (stereo not shown) [GSK1379721] | 16% |
| Cc1ccc(-c2cc(-c3c[nH]nc3-c3ccccn3)ccn2)cc1 [GW684088] | 0% |
| Cc1cc(N2Cc3ccccc3C2)nc(Nc2ccc(S(=O)(=O)N3CCOCC3)cc2)n1.Cl [GSK1669917] | 0% |
| CC(C)(C)c1ccc(C(=O)Nc2cn3cc(-c4cccnc4)ccc3n2)cc1 | 4% |
| Cc1ccccc1-n1cnc2c(N)ncnc21 [SKF-97510] | 12% |
| Fc1cccc(COc2nnc(-c3ccc4c(c3)CCO4)o2)c1 | 19% |
| Cc1ccc(C(=O)Nc2ccc(Nc3ccnc4cc(-c5ccccn5)ccc34)cc2O)cc1.Cl [GW440146] | 0% |
| CS(=O)(=O)c1ccc(-c2c(-c3ncn[nH]3)sc(N3CCOCC3)c2C#N)cc1 | 0% |
| COc1cc2nccc(Nc3ccc(NC(=O)c4ccc(C)cc4)c(O)c3)c2cc1OC.Cl [GW440132] | 0% |
| COC(=O)c1c(-c2ccccc2)c2cc(OC)ccc2c(=O)n1Cc1ccccc1 | 0% |

| SMILES | %Inh |
| --- | --- |
| O=C(O)COc1ncnc2cc(-c3ccc4[nH]ncc4c3)sc12 | 5% |
| COc1ccc(C2=C(Nc3cccc(C(=O)O)c3)C(=O)NC2=O)cc1 [SB-390765] | 28% |
| CCn1c(-c2ccccn2)nc2cnccc21 [SB-736398] | 0% |
| Cn1ccc2ncnc(Oc3ccc(Nc4nc5ccccc5[nH]4)cc3)c21 | 0% |
| O=C(Nc1n[nH]c2cc(-c3cccc(F)c3F)ccc12)C1CC1 [SB-733894] | 7% |
| Clc1cc(Cl)cc(Nc2ccnc(Nc3cc(Cl)cc(Cl)c3)n2)c1 [GSK175726] | 0% |
| Cc1cccc(-c2nc(Nc3ccncc3)c3ccccc3n2)n1 [GW855857] | 0% |
| CCCc1ccc(S(=O)(=O)NC2CCN(c3ccnc(Nc4ccc(F)cc4)n3)C2)cc1 (stereo not shown) [GSK1379715] | 0% |
| COc1ccc(CNC(=O)NC2CCN(c3ccnc(Nc4cc(OC)c(OC)c(OC)c4)n3)C2)cc1 (stereo not shown) [GSK1379748] | 15% |
| Cc1c(O)cccc1Nc1ccnc2ccc(C(F)(F)F)cc12.Cl [GW466413] | 0% |
| Cc1c(Cn2ccn3c(=O)cc(N4CCOCC4)nc23)cccc1C(F)(F)F [GSK2289044] | 4% |
| COC(=O)c1c(-c2ccccc2)c2cc(C(=O)O)ccc2c(=O)n1Cc1ccccc1 | 0% |
| Cl.c1ccc(-c2n[nH]cc2-c2ccnc(-c3ccc(CN4CCOCC4)cc3)c2)nc1 [GW776245] | 0% |
| Cc1cc(NCC(c2ccccc2)c2ccccc2)nc(NCc2ccc(C(F)(F)F)cc2)n1 [GW497681] | 0% |
| COc1cccc(-c2cc(-c3c[nH]nc3-c3ccccn3)ccn2)c1 [GW680338] | 0% |
| O=C(Nc1ccccc1)Nc1cccc(Oc2ccc3nccn3n2)c1 | 0% |
| Nc1ncnc2[nH]c(-c3ccccc3)nc12 [AH5015] | 7% |
